# Measurements taken from PubChem BioAssay AID1159580 (chemical genetic matrix, 2015).
# About 2,000 (36%) of roughly 5,500 compounds were called active. About 18% were inconclusive and are not listed. The list shows a part of the results. A number with no mark means an inactive call. Rule as the data show it: active = normalized growth mostly below about 0.91 (no sharp cut-off); inconclusive = no clear call, values can overlap the other calls; inactive = mostly above about 0.92.
# Assay: chemical genetic growth profiling, strain panel (AID 1159580);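 also: tested at 20 µM; growth read once vehicle control cultures reached saturation at 30 °C; 1 = growth at the plate median or of vehicle wells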
# Conditions: S. cerevisiae deletion strains, growth OD
# [1] = locus YDL101C, strain DUN1, stronger effect = lower value
# [2] = locus YHR030C, strain SLT2, stronger effect = lower value
# [3] = locus YAL013W, strain DEP1, stronger effect = lower value
# [4] = locus YBR229C, strain ROT2, stronger effect = lower value
# [5] = locus YDL134C, strain PPH21, stronger effect = lower value
# [6] = locus YDR150W, strain NUM1, stronger effect = lower value
# [7] = locus YEL061C, strain CIN8, stronger effect = lower value
# [8] = locus YGR078C, strain PAC10, stronger effect = lower value
# [9] = locus YGR229C, strain SMI1, stronger effect = lower value
# [10] = locus YHR087W, strain rtc3, stronger effect = lower value
# [11] = locus YJL187C, strain SWE1, stronger effect = lower value
# [12] = locus YJR043C, strain POL32, stronger effect = lower value
# [13] = locus YJR075W, strain HOC1, stronger effect = lower value
# [14] = locus YLR039C, strain RIC1, stronger effect = lower value
# [15] = locus YLR058C, strain SHM2 (second series), stronger effect = lower value
# [16] = locus YLR085C, strain ARP6, stronger effect = lower value
# [17] = locus YLR262C, strain YPT6, stronger effect = lower value
# [18] = locus YML094W, strain GIM5, stronger effect = lower value
# [19] = locus YMR219W, strain ESC1, stronger effect = lower value
# [20] = locus YMR263W, strain SAP30, stronger effect = lower value
# [21] = locus YNL153C, strain GIM3, stronger effect = lower value
# [22] = locus YNL298W, strain CLA4 (second series), stronger effect = lower value
# [23] = locus YNL322C, strain KRE1, stronger effect = lower value
# [24] = locus YNR030W, strain Alg12, stronger effect = lower value
# [25] = locus YPL055C, strain LGE1, stronger effect = lower value
# [26] = locus YPL241C, strain CIN2, stronger effect = lower value
# [27] = locus YPR135W, strain CTF4, stronger effect = lower value
structure (smiles),measurement,setting,value
N#CC(C#N)=NNc1ccc(C(F)(F)F)cc1,normalized growth,"locus YAR019C, strain CDC15, stronger effect = lower value",0.135 (active)
same,normalized growth,"locus YBL105C, strain PKC1, stronger effect = lower value",0.148 (active)
same,normalized growth,"locus YBR135W, strain CKS1, stronger effect = lower value",0.135 (active)
same,normalized growth,"locus YBR136W, strain MEC1, stronger effect = lower value",0.147 (active)
same,normalized growth,"locus YBR160W, strain CDC28, stronger effect = lower value",0.168 (active)
same,normalized growth,"locus YDL017W, strain CDC7, stronger effect = lower value",0.178 (active)
same,normalized growth,"locus YDL028C, strain MPS1, stronger effect = lower value",0.311 (active)
same,normalized growth,[1],0.124 (active)
same,normalized growth,"locus YDL108W, strain KIN28, stronger effect = lower value",0.152 (active)
same,normalized growth,"locus YDL132W, strain cdc53, stronger effect = lower value",0.126 (active)
same,normalized growth,"locus YDL214C, strain PRR2, stronger effect = lower value",0.131 (active)
same,normalized growth,"locus YDR052C, strain DBF4, stronger effect = lower value",0.255 (active)
same,normalized growth,"locus YDR054C, strain cdc34, stronger effect = lower value",0.138 (active)
same,normalized growth,"locus YDR226W, strain ADK1, stronger effect = lower value",0.178 (active)
same,normalized growth,"locus YDR477W, strain SNF1, stronger effect = lower value",0.116 (active)
same,normalized growth,"locus YER123W, strain YCK3, stronger effect = lower value",0.116 (active)
same,normalized growth,"locus YER133W, strain GLC7, stronger effect = lower value",0.11 (active)
same,normalized growth,"locus YFL009W, strain cdc4, stronger effect = lower value",0.132 (active)
same,normalized growth,"locus YFL029C, strain CAK1, stronger effect = lower value",0.138 (active)
same,normalized growth,"locus YFR003C, strain YPI1, stronger effect = lower value",0.339 (active)
same,normalized growth,"locus YFR019W, strain FAB1, stronger effect = lower value",0.12 (active)
same,normalized growth,"locus YFR028C, strain CDC14, stronger effect = lower value",0.144 (active)
same,normalized growth,"locus YGR040W, strain KSS1, stronger effect = lower value",0.113 (active)
same,normalized growth,"locus YGR052W, strain FMP48, stronger effect = lower value",0.129 (active)
same,normalized growth,"locus YGR092W, strain DBF2, stronger effect = lower value",0.105 (active)
same,normalized growth,[2],0.144 (active)
same,normalized growth,"locus YHR079C, strain IRE1, stronger effect = lower value",0.155 (active)
same,normalized growth,"locus YHR082C, strain KSP1, stronger effect = lower value",0.169 (active)
same,normalized growth,"locus YHR205W, strain SCH9, stronger effect = lower value",0.0194 (active)
same,normalized growth,"locus YIL147C, strain SLN1, stronger effect = lower value",0.397 (active)
same,normalized growth,"locus YJL095W, strain BCK1, stronger effect = lower value",0.116 (active)
same,normalized growth,"locus YJL128C, strain PBS2, stronger effect = lower value",0.149 (active)
same,normalized growth,"locus YJL157C, strain FAR1, stronger effect = lower value",0.106 (active)
same,normalized growth,"locus YJR016C, strain ILV3, stronger effect = lower value",0.13 (active)
same,normalized growth,"locus YJR066W, strain TOR1 (second series), stronger effect = lower value",0.116 (active)
same,normalized growth,"locus YJR066W, strain TOR1, stronger effect = lower value",0.146 (active)
same,normalized growth,"locus YKL048C, strain ELM1, stronger effect = lower value",0.134 (active)
same,normalized growth,"locus YKL067W, strain YNK1, stronger effect = lower value",0.113 (active)
same,normalized growth,"locus YKL101W, strain HSL1, stronger effect = lower value",0.112 (active)
same,normalized growth,"locus YKL193C, strain SDS22, stronger effect = lower value",0.118 (active)
same,normalized growth,"locus YKL203C, strain TOR2, stronger effect = lower value",0.132 (active)
same,normalized growth,"locus YLR113W, strain HOG1, stronger effect = lower value",0.166 (active)
same,normalized growth,"locus YLR133W, strain CKI1, stronger effect = lower value",0.109 (active)
same,normalized growth,"locus YLR403W, strain SFP1, stronger effect = lower value",0.0217 (active)
same,normalized growth,"locus YML070W, strain DAK1, stronger effect = lower value",0.106 (active)
same,normalized growth,"locus YMR001C, strain CDC5, stronger effect = lower value",0.133 (active)
same,normalized growth,"locus YMR205C, strain PFK2 (second series), stronger effect = lower value",0.104 (active)
same,normalized growth,"locus YMR277W, strain FCP1, stronger effect = lower value",0.119 (active)
same,normalized growth,"locus YNL006W, strain LST8, stronger effect = lower value",0.194 (active)
same,normalized growth,"locus YNL020C, strain ARK1, stronger effect = lower value",0.128 (active)
same,normalized growth,"locus YNL161W, strain CBK1, stronger effect = lower value",0.137 (active)
same,normalized growth,"locus YNL183C, strain NPR1, stronger effect = lower value",0.141 (active)
same,normalized growth,"locus YNL207W, strain RIO2, stronger effect = lower value",0.155 (active)
same,normalized growth,"locus YNL222W, strain SSU72, stronger effect = lower value",0.131 (active)
same,normalized growth,"locus YNL307C, strain MCK1 (second series), stronger effect = lower value",0.133 (active)
same,normalized growth,"locus YOL078W, strain AVO1, stronger effect = lower value",0.117 (active)
same,normalized growth,"locus YOL136C, strain PFK27, stronger effect = lower value",0.111 (active)
same,normalized growth,"locus YOR061W, strain CKA2, stronger effect = lower value",0.108 (active)
same,normalized growth,"locus YOR119C, strain RIO1, stronger effect = lower value",0.119 (active)
same,normalized growth,"locus YOR231W, strain MKK1, stronger effect = lower value",0.126 (active)
same,normalized growth,"locus YOR329C, strain SCD5, stronger effect = lower value",0.187 (active)
same,normalized growth,"locus YPL031C, strain PHO85, stronger effect = lower value",0.116 (active)
same,normalized growth,"locus YPL153C, strain RAD53, stronger effect = lower value",0.107 (active)
same,normalized growth,"locus YPL204W, strain HRR25, stronger effect = lower value",0.115 (active)
same,normalized growth,"locus YPL209C, strain IPL1, stronger effect = lower value",0.135 (active)
same,normalized growth,"locus YPL256C, strain CLN2, stronger effect = lower value",0.179 (active)
same,normalized growth,"locus YPR025C, strain CCL1, stronger effect = lower value",0.154 (active)
same,normalized growth,"locus YPR106W, strain ISR1, stronger effect = lower value",0.116 (active)
same,normalized growth,"locus YPR111W, strain DBF20, stronger effect = lower value",0.122 (active)
same,normalized growth,"strain NNK1, stronger effect = lower value",0.124 (active)
same,normalized growth,"strain TSCII, stronger effect = lower value",0.137 (active)
N#CC(C#N)=CNc1cc(C(F)(F)F)ccc1N1CCCCC1,normalized growth,[3],0.995
same,normalized growth,[4],1
same,normalized growth,[1],0.991
same,normalized growth,[5],0.997
same,normalized growth,[6],0.973
same,normalized growth,[7],1
same,normalized growth,[8],0.987
same,normalized growth,[9],1
same,normalized growth,[2],0.936
same,normalized growth,[10],1.01
same,normalized growth,[11],1
same,normalized growth,[12],1
same,normalized growth,[13],0.966
same,normalized growth,"locus YKL190W, strain CNB1, stronger effect = lower value",1
same,normalized growth,[14],0.997
same,normalized growth,[15],1
same,normalized growth,[16],0.96
same,normalized growth,[17],1.04
same,normalized growth,[18],0.989
same,normalized growth,[19],1
same,normalized growth,[20],0.986
same,normalized growth,"locus YMR307W, strain GAS1, stronger effect = lower value",0.909
same,normalized growth,[21],1.01
same,normalized growth,[22],1
same,normalized growth,[23],0.992
same,normalized growth,[24],1.01
same,normalized growth,"locus YOL006C, strain TOP1, stronger effect = lower value",1.01
same,normalized growth,[25],0.989
same,normalized growth,[26],0.996
same,normalized growth,[27],0.915
CC(=O)CC(C)=Nc1ccc(C(F)(F)F)cc1,normalized growth,[3],0.989
same,normalized growth,[4],0.991
same,normalized growth,[1],0.994
same,normalized growth,[5],1.03
same,normalized growth,[6],0.908
same,normalized growth,[7],1.01
same,normalized growth,[8],0.981
same,normalized growth,[9],1.02
same,normalized growth,[2],1.08
same,normalized growth,[10],0.971
same,normalized growth,[11],0.995
same,normalized growth,[12],1.01
same,normalized growth,[13],1.05
same,normalized growth,[14],1.05
same,normalized growth,[15],1
same,normalized growth,[16],1.03
same,normalized growth,[17],1.04
same,normalized growth,[18],0.993
same,normalized growth,[19],1
same,normalized growth,[20],1.05
same,normalized growth,[21],0.985
same,normalized growth,[22],1.05
same,normalized growth,[23],1
same,normalized growth,[24],1.02
same,normalized growth,[25],0.939
same,normalized growth,[26],1.08
same,normalized growth,[27],0.969
